Bioassay records from PubChem BioAssay.
Mtb FBA inh: Mtb FBA enzyme inhibitors, primary screen, biochemical, fluorescence, strain H37Rv; Fructose-bisphosphate aldolase (Mycobacterium tuberculosis (strain ATCC 25618 / H37Rv)), …; purified M. tuberculosis FBA, fluorescence read-out; inhibition, % at 1 µM; 360,000 compounds, 2.3% hits;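 also: 0% = vehicle and 100% = reference inhibitor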
Target sequence (P9WQA3 whole entry, looked up): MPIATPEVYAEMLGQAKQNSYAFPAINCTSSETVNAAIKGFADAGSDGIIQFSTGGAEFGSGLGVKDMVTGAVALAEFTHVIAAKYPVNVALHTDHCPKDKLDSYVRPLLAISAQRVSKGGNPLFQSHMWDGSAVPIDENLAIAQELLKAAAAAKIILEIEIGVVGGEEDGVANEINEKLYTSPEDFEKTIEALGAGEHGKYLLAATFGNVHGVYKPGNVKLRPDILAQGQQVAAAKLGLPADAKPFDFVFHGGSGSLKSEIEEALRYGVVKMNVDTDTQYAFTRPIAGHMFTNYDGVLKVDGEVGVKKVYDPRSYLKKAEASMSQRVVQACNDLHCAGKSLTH
Mtb UGM inh: M. tuberculosis UGM enzyme inhibitors, primary screen, biochemical, fluorescence polarization, single point; UDP-galactopyranose mutase (Mycobacterium tuberculosis (strain ATCC 25618 / H37Rv)), …; purified UGM, fluorescence polarization probe displacement; inhibition, % at 10 µM; 320,000 compounds, 0.06% hits; in the data active = inhibition above about 10%, passing the limit was not always enough
Rv3671c inh: Rv3671c serine protease inhibitors, primary screen, biochemical, fluorescence polarization, M. tuberculosis H37Rv; P9WHR9; inhibition, % at 5.96 µM; 320,000 compounds, 0.048% hits; AID 2606, 2010; in the data active = inhibition above about 38%;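 also: extracellular domain of Rv3671c used as enzyme; 0% = enzyme with DMSO and 100% = no enzyme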
Vc quorum ag: inducers of Vibrio cholerae quorum light production without autoinducers, primary screen, BH1578 luxS cqsA deficient, single point; V. cholerae BH1578 lux reporter, luminescence, 6 h; activation, % at 18.7 µM; 350,000 compounds, 0.16% hits; AID 588436, 2011; in the data active = activation mostly above about 9.7%, no sharp cut-off
GDH-TPI counter-1: GDH-TPI coupling enzyme inhibitors, primary screen, artefact control for M. tuberculosis FBA inhibitor project, biochemical, absorbance, full deck | GDH-TPI coupled enzyme counterscreen, NADH absorbance | inhibition, % at 4.8 µM | 360,000 compounds, 1.2% hits; in the data active = inhibition above about 30%;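 also: 0% = DMSO wells and 100% = wells lacking the enzyme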
RecA splice inh: Mtb RecA intein splicing inhibitors, primary screen, biochemical, fluorescence, HTS | AID 2221, 2009 | 290,000 compounds, 0.75% hits | cell-free RecA intein splicing | Protein RecA (Mycobacterium tuberculosis (strain ATCC 25618 / H37Rv)), P9WHJ3 | inhibition, % (test concentration not listed); in the data active = inhibition above about 30%;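 also: 0% = vehicle wells and 100% = reference inhibitor control wells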
Mtb FBA inh conf: M. tuberculosis aldolase blockers, biochemical, fluorescence, strain H37Rv, confirmation; 5,600 compounds, 78% hits; inhibition, % at 1 µM; purified M. tuberculosis FBA, fluorescence read-out; shares compounds with Mtb FBA inh;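 also: 0% = vehicle wells and 100% = reference inhibitor wells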
GDH-TPI counter-2: GDH-TPI coupling enzyme inhibitors, artefact control for M. tuberculosis FBA inhibitor project, biochemical, fluorescence, high throughput. shares compounds with Mtb FBA inh. GDH-TPI coupled enzyme counterscreen. inhibition, % at 1 µM. 5,600 compounds, 81% hits. AID 652141, 2013; in the data active = inhibition above about 10%
* = called active by the depositor; i = inactive; . = no result given; + = active, no number. Rows were chosen to be rich in hits. Some 4.1% of all compounds tested hit in one or more screens of this group. Rule as the data show it, unless noted: active = inhibition above about 27%; inactive = the rest.

SMILES	Mtb FBA inh	Mtb UGM inh	Rv3671c inh	Vc quorum ag	GDH-TPI counter-1	RecA splice inh	Mtb FBA inh conf	GDH-TPI counter-2
N#Cc1nc(-c2ccccc2F)oc1NCCN1CCOCC1	36*	0	5	0	12	0	84*	81*
CCCCC(=O)N(C)c1c(CC)nc2c(OCCOc3ccc(F)cc3)cccn12	6	.	.	-1	7	.	.	.
Cc1cccc2cc(C#N)c(NCCNC(=O)NC3CCCCC3)nc12	4	-1	7	i	0	-11	.	.
O=S(=O)(CCN1CCOCC1)c1ccc(Oc2ccc(S(=O)(=O)CCN3CCOCC3)cc2)cc1	2	0	-4	1	3	1	.	.
CCCn1nc2cc(C(=O)NC3CCCc4ccccc43)ccc2c1OCC (stereo unspecified)	56*	1	-3	-1	-8	5	137*	99*
COc1ccc(NC(=O)c2ccc(S(=O)(=O)N3CC(C)CC(C)C3)cc2)cc1S(N)(=O)=O (stereo unspecified)	39*	-1	-5	1	18	.	180*	152*
O=C(O)c1ccc2c(c1)-c1nc3ccccc3n1C2=O	51*	5	-2	0	-1	3	44*	36*
COc1cc(N/N=C/c2ccc(N(C)C)cc2)ncn1	14	1	4	0	27	-4	.	.
S=C(NCCc1ccccc1)N1CCC2CC1c1c(Cl)cccc12 (stereo unspecified)	0	.	.	1	-12	.	.	.
Brc1ccc2nc(-c3ccco3)c(CC3CCCCC3)n2c1	3	.	.	.	.	.	.	.
O=C(NCCCO)c1ccc2[nH]c3ccccc3c2c1	36*	0	5	i	2	-2	125*	91*
COc1ccc(C(=O)N2CCN(c3ccc([N+](=O)[O-])c(NCCc4ccc(OC)c(OC)c4)c3)CC2)cc1	-2	1	4	0	13	-3	.	.
Cc1[nH][nH]c(=O)c1C(c1c(C)[nH][nH]c1=O)c1cn(C)c2ccccc12	-21	.	.	0	5	.	.	.
CCN(CC)CCN(Cc1cc2cc3c(cc2[nH]c1=O)OCO3)C(=S)NCCCN(C)C	35*	2	-3	i	30	-5	30*	28*
COc1ccc(C(O)c2nc(/C=C/c3ccc(C(F)(F)F)cc3)cs2)cc1 (stereo unspecified)	-5	.	.	0	10	.	.	.
CCOc1ccc(S(=O)(=O)n2c([N+](=O)[O-])cnc2C)c(C)c1C	0	2	5	-1	11	-1	.	.
CCCCc1cc(=O)oc2cc(OCc3nn[nH]n3)ccc12	35*	5	5	i	19	-3	6	-1
COc1ccc([C@H]2CC(=O)C=C(c3ccc(C)c(F)c3)C2)cc1	1	0	-5	0	-2	.	.	.
COc1ccc2nc3c(C)n(C)ccc-3c2c1	57*	.	.	-1	4	.	73*	49*
CN(C)Cc1c(O)ccc2c(=O)c(-c3ccc(Cl)cc3)coc12	46*	0	-4	0	21	.	43*	30*
CC(C)C(=O)Nc1ccc(-c2nnc(-c3ccccc3)o2)cc1	33*	-3	.	0	-1	-1	47*	36*
CCOC(=O)C(=CNc1ccc(O)c(C(=O)OC)c1)C(=O)OCC	-2	-4	5	-1	26	-2	.	.
